# Source: the supplement of paper PMC4022240
# ± gives the standard deviation.
# T1: HaloTag-ATRX ADD domain (163-292)
# T1 chain: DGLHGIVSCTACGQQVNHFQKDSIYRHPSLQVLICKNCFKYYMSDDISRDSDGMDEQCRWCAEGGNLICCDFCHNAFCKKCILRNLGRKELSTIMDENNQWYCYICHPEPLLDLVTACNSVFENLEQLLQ
# Columns and labels:
# Test in all cases: peptide microarray binding signal (635 nm), min-max normalized on array (fraction of array maximum); higher = stronger binding
# Conditions in all cases: peptide region: Unmod H2B variant
# [1] = target: T1, HaloTag-ATRX ADD domain (163-292)
# Method in brief: (§1)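 Within each library, mean intensities of triplicate spots were min-max scaled to give the binding signal. The spots were histone 13-mer peptide–cellulose conjugates on nitrocellulose with a Cy3 tracer, blocked overnight at 4°C. They were then probed for 1 h at 4°C using biotin-labelled HaloTag reader fusions (10 nM to 1 μM) with streptavidin-Alexa Fluor 647 or rabbit histone antibodies (1:10,000 to 1:2,000) with anti-rabbit Alexa 647, and scanned at 635 nm for signal and 532 nm for misprints on an Axon GenePix 4000B.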
# [2] = target: HaloTag-ING2 PHD (mouse Ing2 200-280)
# Method in brief: as §1
# [3] = target: anti-H3K4me3 antibody ab8580
# Method in brief: as §1
# [4] = target: anti-H3K9me3 antibody ab8898
# Method in brief: as §1
# [5] = binder concentration: 1:2,000 dilution
# [6] = binder concentration: 1:10,000 dilution
Binder,peptide microarray binding signal ([1]; binder concentration: 50 nM),peptide microarray binding signal ([1]; binder concentration: 500 nM),peptide microarray binding signal ([2]; binder concentration: 10 nM),peptide microarray binding signal ([2]; binder concentration: 100 nM),"peptide microarray binding signal [3, 5]","peptide microarray binding signal [3, 6]","peptide microarray binding signal [4, 5]","peptide microarray binding signal [4, 6]"
GISSKAMGIMNSF [Unmod H2B variant G I S S K A M G I M N S F],0.00856 ± 0.00082,0.0227,0.00913 ± 0.00027,0.0416 ± 0.0056,0.00215 ± 0.00023,0.00348 ± 0.00045,0.000695 ± 1.2e-05,0.0011 ± 1.1e-05
EGKKRKRTRKESY [Unmod H2B variant E G K K R K R T R K E S Y],0.00661 ± 0.00023,0.0101 ± 0.00031,0.00251 ± 0.00012,0.00326 ± 0.0001,0.000378 ± 3.9e-06,0.000913 ± 1.6e-05,0.000302 ± 1.5e-05,0.000404 ± 4.4e-06
DIFERIAGEASRL [Unmod H2B variant D I F E R I A G E A S R L],0.0112 ± 0.00018,0.0406 ± 0.0012,0.013 ± 0.00037,0.0336 ± 0.00077,0.00406 ± 0.00012,0.00548 ± 0.00027,0.00234 ± 0.00013,0.003113 ± 2.6e-05
KRTRKESYSIYIY [Unmod H2B variant K R T R K E S Y S I Y I Y],0.015 ± 0.0008,0.0228 ± 0.0011,0.00716 ± 0.00018,0.0159 ± 0.0033,0.000529 ± 1.4e-05,0.0016 ± 5.3e-05,0.000468 ± 1.2e-05,0.0011 ± 1.1e-05
AMGIMNSFVNDIF [Unmod H2B variant A M G I M N S F V N D I F],0.0068 ± 0.00037,0.0162 ± 0.0016,0.0083 ± 0.00011,0.0126 ± 0.00023,0.00362 ± 0.00022,0.00548 ± 0.00033,0.00285 ± 0.0002,0.00311 ± 5.3e-05
KAQKKDGKKRKRS [Unmod H2B variant K A Q K K D G K K R K R S],0.0176 ± 0.012,0.00876 ± 0.00031,0.00275,0.00461 ± 0.00031,0.000415 ± 4.2e-06,0.00103 ± 2.1e-05,0.000227,0.000692 ± 7.3e-06
DIFERIASEASRL [Unmod H2B variant D I F E R I A S E A S R L],0.00655 ± 0.00034,0.00648 ± 0.00023,0.00454 ± 0.00011,0.0142 ± 0.0098,0.000793 ± 2.2e-05,0.00177 ± 2.9e-05,0.000453 ± 1.5e-05,0.001211 ± 1.2e-05
YSKRSTISSREIQ [Unmod H2B variant Y S K R S T I S S R E I Q],0.01006 ± 2.8e-05,0.0303 ± 0.0022,0.0109 ± 0.00062,0.0429 ± 0.0047,0.00225 ± 0.00019,0.00211 ± 6.7e-05,0.00103 ± 2.2e-05,0.0015 ± 2.5e-05
KVLKQVHPDTGIS [Unmod H2B variant K V L K Q V H P D T G I S],0.00552 ± 0.00019,0.00971 ± 0.0005,0.00531 ± 0.00011,0.0101 ± 0.00011,0.000755 ± 1.8e-05,0.001655 ± 1.6e-05,0.000483 ± 2.8e-05,0.00346 ± 0.0011
DGKKRKRSRKESY [Unmod H2B variant D G K K R K R S R K E S Y],0.00834 ± 0.00013,0.00714 ± 0.00021,0.00221 ± 3.8e-05,0.00454 ± 0.00011,0.000623 ± 2e-05,0.000628 ± 6.7e-06,0.000151 ± 1.6e-06,0.000461
APKKGSKKAITKA [Unmod H2B variant A P K K G S K K A I T K A],0.00592 ± 0.00021,0.00971 ± 0.00064,0.00239 ± 4.7e-05,0.00248 ± 6.3e-05,0.000264 ± 2.8e-06,0.00114 ± 3e-05,0.000302 ± 3.1e-06,0.000634 ± 1.2e-05
VHPDTGISSKAMG [Unmod H2B variant V H P D T G I S S K A M G],0.009373 ± 4.6e-05,0.0173 ± 0.0018,0.0154 ± 0.0017,0.0346 ± 0.0034,0.00563 ± 0.0004,0.00964 ± 0.0005,0.00272 ± 6.5e-05,0.00283 ± 4.9e-05
YNKRSTITSREIQ [Unmod H2B variant Y N K R S T I T S R E I Q],0.00837 ± 0.00045,0.0253 ± 0.0034,0.0181 ± 0.00093,0.0337 ± 0.0033,0.00293 ± 0.00014,0.00382 ± 0.00016,0.000936 ± 1.5e-05,0.00213 ± 7.9e-05
AMSIMNSFVTDIF [Unmod H2B variant A M S I M N S F V T D I F],0.0108 ± 0.0002,0.0253 ± 0.001,0.01188 ± 7.7e-05,0.0239 ± 0.0025,0.00882 ± 0.0011,0.0132 ± 0.00021,0.00523 ± 0.00065,0.00571 ± 0.00035
KTQKKEGKKRKRT [Unmod H2B variant K T Q K K E G K K R K R T],0.0089 ± 0.00018,0.0148 ± 0.0025,0.003163 ± 1.7e-05,0.00857 ± 0.0013,0.00068 ± 1.9e-05,0.0012 ± 1.2e-05,0.000287 ± 5.9e-06,0.000865 ± 9e-06
NSFVTDIFERIAS [Unmod H2B variant N S F V T D I F E R I A S],0.00646 ± 0.0003,0.0141 ± 0.00044,0.00483 ± 0.00011,0.00815 ± 0.00095,0.00238 ± 0.00045,0.00308 ± 0.00038,0.000936 ± 2e-05,0.00208 ± 9.6e-05
IAGEASRLAHYNK [Unmod H2B variant I A G E A S R L A H Y N K],0.0147 ± 0.00017,0.0384 ± 0.0025,0.0361 ± 0.0036,0.0742 ± 0.0014,0.00521 ± 0.00045,0.00633 ± 0.00022,0.00217 ± 5.9e-05,0.00259 ± 4.6e-05
NSFVNDIFERIAG [Unmod H2B variant N S F V N D I F E R I A G],0.00721 ± 0.00059,0.00671 ± 0.00013,0.00364 ± 0.00012,0.003827 ± 3.3e-05,0.00198 ± 0.00015,0.002339 ± 2.1e-05,0.00074 ± 6.4e-06,0.001614 ± 1.6e-05
GISSKAMSIMNSF [Unmod H2B variant G I S S K A M S I M N S F],0.0103 ± 0.00033,0.0293 ± 0.0012,0.011 ± 0.0025,0.0429 ± 0.016,0.00194 ± 0.00057,0.00228 ± 0.00014,0.000936 ± 5e-05,0.00144 ± 2.8e-05
KRSRKESYSIYVY [Unmod H2B variant K R S R K E S Y S I Y V Y],0.00561 ± 0.00019,0.0029 ± 0.00042,0.00179 ± 4.2e-05,0.000496 ± 9.7e-06,0.00051 ± 7.5e-05,0.000685 ± 1.5e-05,0.000227 ± 4.1e-06,0.000634 ± 1.2e-05
